# Experimental data taken from PubChem BioAssay.
# A number with no mark means an inactive call.
# Test: growth of efflux-deficient E. coli DRC39 – strain DRC39, OD650, 24 h, E. coli filamentation inducers, primary screen (AID 1178);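 also: growth measured as culture turbidity by optical density at 650 nm; test concentration not given here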
# Conditions: E. coli DRC39 acrAB, higher = more signal, called active from +8 up or from −8 down
row,Compound,z-score
1,CN1CCC(CCCO)=CC1c1ccc(CN2CCCC2)cc1 (configuration not stated),0.0543
2,C=C[C@H](C)[C@@H](O)c1ccc(O)c2ccccc12,0.537
3,COCCOC(=O)N1C(=O)[C@@]2(c3cc(C#CC4=CCCCC4)ccc31)[C@H](C(=O)N1CCc3cc(OC)c(OC)cc3C1)[C@H]1C(=O)O[C@H](c3ccccc3)[C@H](c3ccccc3)N1[C@@H]2c1ccccc1OCCO,-0.649
4,COC(=O)C1=CC(CCCO)=CC(C2CC2)N(Cc2sc3ccccc3c2Cl)C=C1C(=O)OC (configuration not stated),0.386
5,NC(=O)NCC#Cc1ccc2c(c1)[C@]1(C(=O)N2)[C@H](C(=O)N2CCCCCCC2)[C@H]2C(=O)O[C@H](c3ccccc3)[C@H](c3ccccc3)N2[C@@H]1c1ccc(OCCO)cc1,0.049
6,COc1ccccc1CN1C(=O)c2ccccc2[C@@H](C(=O)NCCN2CCOCC2)[C@@H]1c1ccc(CO)cc1,0.187
7,O=c1cccc(C=Cc2ccccc2)o1,-0.131
8,C=C[C@@H](COC(C)=O)N(Cc1ccc([N+](=O)[O-])cc1)S(=O)(=O)c1ccc(Br)cc1,1.01
9,CC(C)C(=C=CC[C@@H](O)c1ccccc1OCCO)C[C@@H](O)c1ccccn1,-0.749
10,CCCCC=C[C@@H](NC(=O)c1ccc(C(=O)OC)cc1)c1ccccc1,-0.0227
11,O=c1oc(-c2ccccc2)nc2cc(Br)ccc12,-0.117
12,C=CC(COC(C)=O)NS(=O)(=O)c1ccc(Br)cc1 (configuration not stated),-0.909
